Several values for one entry are separate records, joined by “and”; a condition that tells them apart may be missing. Equal values may be shown once. Screen size: about 6,400 compounds; about 610 (9.5%) were called active. Cut-off read from the data, not from the text of the source: active = activity change below about -70%; inconclusive = no clear call, values can overlap the other calls; inactive = above that. For the sample, actives were picked, then their nearest neighbours and some compounds at random. Some compounds were tested as several samples or in several runs, with calls that do not always agree.
Assay: T. gondii ME49Luc in HeLa cells, luciferase assay, 72 h, no IFN-y (AID 1259421)
Settings: stronger effect = lower value, concentration not given here

Row | Compound | activity change, negative = inhibition
1 | COc1cc(O)cc([C@@H]2CC(=O)c3c(O)cc(O[C@@H]4O[C@H](CO)[C@@H](O)[C@H](O)[C@H]4O[C@@H]4O[C@@H](C)[C@H](O)[C@@H](O)[C@H]4O)cc3O2)c1 | 4.15% (inactive)
2 | Cc1ccc([N+](=O)[O-])cc1S(=O)(=O)N(C)/N=C/c1cnc2ccc(Br)cn12 | -80.3% (active)
3 | CC(C)c1ccc(C(=O)NCCOc2ccc(C(=O)O)cc2)cc1 | 52.4% (inactive)
4 | CN(C)CCN1C(=O)c2cccc3cc(NC(N)=O)cc(c23)C1=O | 5.35% (inactive)
5 | CCCCCCCCCc1ccc(OCCOCCOCCOCCOCCOCCOCCOCCOCCO)cc1 | -73.3% (active)
6 | CC1(CN)Cc2ccccc2C1 | 26% (inactive)
7 | CCC1OC(=O)[C@H](C)C(=O)[C@H](C)[C@@H](OC2O[C@H](C)C[C@H](N(C)C)[C@H]2O)[C@](C)(OC)C[C@@H](C)C(=O)[C@H](C)[C@H]2N(CCCCn3cnc(-c4cccnc4)c3)C(=O)O[C@@]12C (stereo not given in full) | -5.19% (inactive)
8 | COc1cc([C@@H]2c3cc4c(cc3C(OC3O[C@@H]5COC(C)O[C@H]5[C@H](O)[C@H]3O)C3COC(=O)[C@@H]32)OCO4)cc(OC)c1O (stereo not given in full) | -0.506% (inactive)
9 | Cc1c(C)n(Cc2ccccc2)c2ccc(C(=O)OCCN(C)C)cc12 | 11.3% (inactive)
10 | O=C(O)c1ccc(-c2c[nH]c3ncc(-c4ccccc4)cc23)cc1C1CCCC1 | -82.2% (active)
11 | CC(/C=C/C(=O)NO)=C\[C@@H](C)C(=O)c1ccc(N(C)C)cc1 | -69.6% (inactive)
12 | CN1CCCC(CN2c3ccccc3Sc3ccccc32)C1 (stereo not given) | 11.8% (inactive) and 21.2% (inactive)
13 | C[C@@H]1O[C@@H](OC[C@H]2OC(Oc3c(-c4ccc(O)c(O)c4)oc4cc(O)cc(O)c4c3=O)[C@H](O)[C@@H](O)[C@@H]2O)[C@H](O)[C@H](O)[C@H]1O (stereo not given in full) | 0.376% (inactive)
14 | CC(=O)O[C@H]1C[C@@H](OC(C)=O)C(C)(C)C2C[C@@H](O)[C@]3(C)C(CC[C@@]4(C)[C@H](c5ccoc5)OC(=O)[C@H]5O[C@]543)[C@]21C (stereo not given in full) | 5.63% (inactive)
15 | Cn1c(=O)cc(N2CCCC(N)C2)n(Cc2cc(F)ccc2C#N)c1=O (stereo not given) | 0.449% (inactive)
16 | CC1(C)O[C@@H]2CC3C4C[C@H](F)C5=CC(=O)CC[C@]5(C)C4[C@@H](O)C[C@]3(C)[C@]2(C(=O)CO)O1 (stereo not given in full) | -1.03% (inactive) and -3% (inactive)
17 | CCCCC(F)(F)C(=O)CC[C@H]1[C@H](O)CC(=O)[C@@H]1CCCCCCC(=O)O | 34.9% (inactive) and 7.68% (inactive)
18 | COC(=O)C1=C(C)NC(C)=C(C(=O)O[C@@H]2CCCN(Cc3ccccc3)C2)[C@@H]1c1cccc([N+](=O)[O-])c1 | 23.7% (inactive)
19 | CNC(=O)c1cccc(NCC(=O)NCCc2ccc(OC)c(OC)c2)c1 | 16.5% (inactive)
20 | CNc1cc(OC)c(C(=O)N[C@@H]2CCN(Cc3ccccc3)[C@@H]2C)cc1Cl (racemic) | 26% (inactive)
21 | C[C@@H]1O[C@@]2(CS1)CN1CCC2CC1 (racemic) | 6.56% (inactive)
22 | CC(C)n1c(/C=C/[C@@H](O)C[C@@H](O)CC(=O)O)c(-c2ccc(F)cc2)c2ccccc21 | -79.8% (active) and 10.3% (inactive)
23 | CC(C)C(N)=O | 7.84% (inactive)
24 | O=C(O)CCCCN(CCc1ccccc1OCc1ccc(CCc2ccccc2)cc1)Cc1ccc(C(=O)O)cc1 | 10.8% (inactive)
25 | C=C1C[C@]23C[C@@]1(O)CC[C@H]2[C@@]12C=C[C@H](O)[C@@](C)(C(=O)O1)[C@H]2[C@@H]3C(=O)O | 13.1% (inactive)

Row | Compound | activity change, negative = inhibition
26 | c1ccc(-c2ccc(C(c3ccccc3)n3ccnc3)cc2)cc1 (stereo not given) | -68.3% (inactive) and -81.5% (active)
27 | C=C[C@@](C)(/C=C/c1ccc(O)cc1)CCC=C(C)C | 11.8% (inactive)
28 | N#C/C(=C/c1ccc(O)c(O)c1)C(=O)NCCCc1ccccc1 | -10.8% (inactive)
29 | CCCCN(CCCC)CCC(O)c1cc2c(Cl)cc(Cl)cc2c2cc(C(F)(F)F)ccc12 (stereo not given) | -83% (active)
30 | COc1cc(OC)c(C(C)=O)c(O)c1C | 2.79% (inactive)
31 | Cc1cc(C#N)cc(C)c1Oc1nc(Nc2ccc(C#N)cc2)nc(N)c1Br | -89.7% (active)
32 | CCc1cn([C@H]2C[C@H](O)[C@@H](CO)O2)c(=O)[nH]c1=O | 13.9% (inactive)
33 | CC[C@]1(O)CC2CN(CCc3c([nH]c4ccccc34)[C@@](C(=O)OC)(c3cc4c(cc3OC)N(C=O)[C@H]3[C@@](O)(C(=O)OC)[C@H](OC(C)=O)[C@]5(CC)C=CCN6CC[C@]43[C@@H]65)C2)C1 (stereo not given in full) | -76.5% (active)
34 | NC(CSSCC(N)C(=O)O)C(=O)O (stereo not given) | 13.9% (inactive)
35 | COC1CCC(N(C(=O)C2CCC(C)CC2)c2cc(C3=CCCCC3)sc2C(=O)O)CC1 (stereo not given) | 5.25% (inactive)
36 | CO/N=C(/C(=O)NC1C(=O)N2C(C(=O)O)=C(C[N+]3(C)CCCC3)CSC12)c1csc(N)n1 (stereo not given) | 6.5% (inactive)
37 | Cc1noc(-c2ccc(-c3ccc(CC(=O)O)cc3)cc2)c1NC(=O)O[C@H](C)c1ccccc1 | 6.32% (inactive)
38 | Cn1cnc(-c2cc3nccc(Oc4ccc(NC(=S)NC(=O)Cc5ccccc5)cc4F)c3s2)c1 | 28.8% (inactive)
39 | CCC[C@@H]1C[C@@H](C(=O)NC(C(C)Cl)[C@H]2O[C@H](SC)[C@H](O)[C@@H](O)[C@H]2O)N(C)C1 (stereo not given in full) | -1.81% (inactive) and 9.35% (inactive)
40 | CCC(C)n1ncn(-c2ccc(N3CCN(c4ccc(OC[C@H]5CO[C@](Cn6cncn6)(c6ccc(Cl)cc6Cl)O5)cc4)CC3)cc2)c1=O (stereo not given in full) | -63.1% (inactive) and -38.1% (inactive)
41 | CCC(=O)NS(=O)(=O)c1ccc(-c2c(-c3ccccc3)noc2C)cc1 | 23.5% (inactive)
42 | O=Nc1c(-c2c(O)[nH]c3ccccc23)[nH]c2ccccc12 | -74.5% (active)
43 | COc1cc(OC)c(NC(=O)Nc2cc(C)on2)cc1Cl | 4.07% (inactive) and 26.1% (inactive)
44 | Nc1ncnc2c1ncn2C1OC(COP(=O)(O)O)C(O)C1O (stereo not given) (tested in a mixture with another compound) | 1.1% (inactive)
45 | CCn1c(=O)n(C2=C(CO)CN(CC3CCCCCCC3)CC2)c2ccccc21 | 12.4% (inactive) and -0.696% (inactive)
46 | O=C(O)[C@H](Cc1ccc(Nc2nccc3ccncc23)cc1)NC1=C(Br)C(=O)C12CCCCC2 | -35.7% (inactive)
47 | CC(C)[C@H](N)C(=O)OCCOCn1cnc2c(=O)[nH]c(N)nc21 | 9.53% (inactive) and 3.52% (inactive)
48 | O=C(O)c1cc(=O)c2ccccc2[nH]1 | 7.07% (inactive)
49 | OC(c1ccccc1)(c1ccccc1)C12CC[N+](CCOCc3ccccc3)(CC1)CC2 | 13.9% (inactive)
50 | O=C(O)c1c(Sc2ccccc2)c2cc(Cl)ccc2n1Cc1ccc(Cl)cc1 | -5.44% (inactive) and 8.39% (inactive)
